# According to PubChem BioAssay (NCATS):
# “And” between values parts separate entries of the source, which are not always exact repeats. Identical values can stand only once. Results filed as inconclusive are left out. Where a call stands in place of a potency, no number is given. The source made the active and inactive calls. Unless noted, the call rests on the fitted dose curve; in most records, active means well fitted curve in the direction sought with a large enough effect; inconclusive means small, poorly fitted or top-dose-only effect, or another doubt; inactive means no such curve, though single readings can be large; an effect the other way counts as inactive or inconclusive. Where a SMILES comes first, the peptide text is derived from it. [ ]: non-standard residue; d: D form. pGlu = O=C1CC[C@@H](C(=O)O)N1; Thz = O=C(O)[C@@H]1CSCN1
# Columns and labels:
# [1] = target: ATP-dependent 6-phosphofructokinase (Trypanosoma brucei brucei) (UniProt O15648); experiment: qHTS Assay to Find Inhibitors of T. brucei phosphofructokinase: hit validation (AID 492961);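 further: luminescence reports ADP formed as PFK phosphorylates fructose-6-phosphate with ATP; series mostly up to about 51 µM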
# Outline: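 Measures ADP output of PFK (1.25 nM) at 0.1 mM ATP, 0.5 mM F6P, pH 8.0 TEA buffer with 5 mM MgCl2. No-enzyme wells define full inhibition; uninhibited enzyme wells define zero.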
# [2] = target: Ubiquitin carboxyl-terminal hydrolase 1 (Homo sapiens) (UniProt O94782); experiment: Inhibitors of USP1/UAF1: Pilot qHTS (AID 504865); further: nearly all actives have a fitted effect of over 35% in size; further: potency means the concentration at half of the fitted maximal effect
# Outline: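 Enzyme-free wells gave the negative control, while test wells held 1nM USP1/UAF1 preincubated with compound for 15 min at room temperature. Ub-Rho at 150nM final started the reaction, and fluorescence at 480/540 nm was recorded kinetically.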
# [3] = Validation screen for small molecules that induce genotoxicity in human embryonic kidney (HEK293T) cells expressing luciferase-tagged ELG1 (AID 493106)
# Outline: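 qHTS format; 2,000 HEK293T ELG1-luc cells/well; 23 nL compound via pin tool; 16 hr, 37 °C/5% CO2; ONE-Glo, 30 min RT; luminescence read.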
# [4] = target: ATPase family AAA domain-containing protein 5 (Homo sapiens) (UniProt Q96QE3); experiment: Validation screen for small molecules that inhibit ELG1-dependent DNA repair in human embryonic kidney (HEK293T) cells expressing luciferase-tagged ELG1 (AID 493107); further: nearly all actives have a fitted effect of over 70% in size; further: potency means the concentration at half of the fitted maximal effect
# Outline: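 ELG1-luciferase HEK293T reporter; 5-fluorouridine + compound/DMSO, 16 hr, 37 °C, 5% CO2; ONE-Glo 30 min RT; luminescence read, qHTS format.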
# [5] = target: Thyrotropin-releasing hormone receptor (Homo sapiens) (UniProt P34981); experiment: qHTS for Small Molecule Agonists and Allosteric Enhancers of Human TRH Receptor: Validation Screen for Agonists (AID 493127;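 active means calcium activation more than 3 SD above the typical response in the agonist read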;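 further: intracellular calcium rise by fluo-8 fluorescence before TRH EC20 addition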); conditions: TRH receptor agonist cell assay; at 2 µM; stronger effect = higher value
# Outline: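 Read-out: intracellular calcium release measured kinetically by FDSS (fluo-8, ex 480/em 530 nm), 1 reading/s after a 10-cycle baseline. TRHR cells, 2000/well, cultured 18 h at 33.5C, dye-loaded at room temp. Compound-evoked positive calcium signal flags agonists.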
# [6] = qHTS for Inhibitors of Cell Surface uPA Generation: Validation Assay (AID 493164);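 further: RAW 264.7 macrophage cells exposed to compound for 18 h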
# Outline: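 Compounds are titrated over seven points (2.45 nM–38.3 uM final) onto pre-plated RAW 264.7 cells and incubated for 18 h. Retained intracellular ATP, measured with ATP-Lite, indicates blocked lethal factor entry.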
# [7] = target: Galactokinase (Homo sapiens) (UniProt P51570); experiment: qHTS Validation Assay for Inhibitors of Human Galactokinase (GALK) (AID 493189)
# Outline: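 Enzyme activity is inferred from ATP consumption: human GALK phosphorylates galactose (100 uM) using 35 uM ATP for 1 h at room temperature, and luciferase-based Kinase-Glo Plus reports unconsumed ATP.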
# [8] = Validation screen for small molecules that induce DNA re-replication in SW480 colon adenocarcinoma cells (AID 504364)
# Outline: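 Read-out: total Hoechst intensity of nuclei by fluorescence scanning imager; hits raise the fraction of nuclei with elevated DNA content. Cells received compound for 48 hr at 37 C before a 40 min stain.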
# [9] = target: Peptidyl-prolyl cis-trans isomerase NIMA-interacting 1 (Homo sapiens) (UniProt Q13526); experiment: qHTS Validation Assay to Find Inhibitors of Pin1 (AID 504536; active means well fitted inhibition curve with a large enough effect in the polarisation, with a control signal flat, not every such curve was filed as active; the % refers to the polarisation)
# Outline: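 Fluorescence polarization competition: compounds (titration) displace HiFluor-488-labeled Pin1-1b peptide from Pin1 (0.3 uM final) in pH 7.5 HEPES buffer with DTT, 10 min at room temperature; %Activity normalized to no-enzyme wells, curves fitted.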
# [10] = target: Phosphoglycerate kinase, glycosomal (Trypanosoma brucei brucei) (UniProt P07378); experiment: qHTS Validation Assay to Find Inhibitors of Phosphoglycerate Kinase (AID 504547)
# Outline: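 Luminescence end-point (Kinase-Glo Plus, 10 min) after a 60 min room-temperature coupled reaction. GAPDH at 100nM final supplies 1,3-BPG to PGK. Buffer: 100mM TEA pH 7.6, 5mM MgCl2, 0.01% Tween-20. Wells lacking PGK served as controls.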
# [11] = target: phosphoglycerate mutase (Leishmania major) (UniProt Q4Q090); experiment: qHTS Validation Assay to Find Inhibitors of Phosphoglycerate Mutase (AID 504548); conditions: Potency: inhibition qHTS;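 further: end-point luminescence from Kinase-GloPlus after the PGAM reaction; series mostly up to about 58 µM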
# Outline: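 L. major PGAM (1.25nM final) was added to substrate buffer and pinned compound, incubated 45 minutes at room temperature, then Kinase-GloPlus added; luminescence read after 10 minutes. Buffer: 100 mM TEA pH 7.6, 5 mM MgCl2, 0.01% Tween-20.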
# [12] = qHTS for Inhibitors of ATXN expression: Validation of Cytotoxic Assay (AID 588349)
# Outline: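 Cytotoxicity counter-screen: HEK293 cells exposed to compound titrations, 72 hr, 37 degrees C. Read-out is intracellular ATP (CellTiter Glo luminescence) as a viability measure.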
# [13] = qHTS for Inhibitors of ATXN expression: Validation (AID 588378); further: series mostly up to about 57 µM; nearly all actives have a fitted effect of over 75% in size
# Outline: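 After a 2 h attachment and 24 h compound incubation, HEK293-ATXN2-FFLuc wells are read for fluorescence at 405 nm excitation/525 nm emission as a viability measure, then for Bright-Glo luminescence reflecting ATXN2 expression.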
# [14] = Nrf2 qHTS screen for inhibitors: Validation (AID 493153; active means well fitted inhibition curve with a large enough effect in the main read-out, with a control signal flat, not every such curve was filed as active); conditions: Potency: luciferase luminescence; viability change: measured here: cytotoxicity max response
# Outline: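 Concentration-response test in A549 ARE_Fluc reporter cells (5% FBS OPTI-MEM), compound exposure 18-24 h at 37°C, 5% CO2. Cell viability measured first by CellTiter-Fluor fluorescence; ARE-driven luciferase luminescence then measured as Nrf2 activity.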
# [15] = target: DNA dC->dU-editing enzyme APOBEC-3G (Homo sapiens) (UniProt Q9HC16); experiment: qHTS for inhibitors of Vif-A3G interactions: Validation (AID 588379)
# Outline: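 Yellow fluorescence (Ex 488, Em 500-530) of Vif-coexpressing HeLa A3G-eYFP cells, scanned by Acumen cytometer, reports blocked A3G degradation. Cells plated at 700/well overnight at 37 deg C before compound addition, then a further overnight compound incubation at 37 deg C.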
# Chain of Peptidyl-prolyl cis-trans isomerase NIMA-interacting 1 (Homo sapiens) (Q13526 whole entry, looked up): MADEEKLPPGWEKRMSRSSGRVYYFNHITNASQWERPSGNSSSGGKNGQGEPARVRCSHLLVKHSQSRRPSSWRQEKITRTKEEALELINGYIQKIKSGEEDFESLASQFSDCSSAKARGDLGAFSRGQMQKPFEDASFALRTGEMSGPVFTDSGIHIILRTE
# Chain of Ubiquitin carboxyl-terminal hydrolase 1 (Homo sapiens) (O94782 whole entry, looked up): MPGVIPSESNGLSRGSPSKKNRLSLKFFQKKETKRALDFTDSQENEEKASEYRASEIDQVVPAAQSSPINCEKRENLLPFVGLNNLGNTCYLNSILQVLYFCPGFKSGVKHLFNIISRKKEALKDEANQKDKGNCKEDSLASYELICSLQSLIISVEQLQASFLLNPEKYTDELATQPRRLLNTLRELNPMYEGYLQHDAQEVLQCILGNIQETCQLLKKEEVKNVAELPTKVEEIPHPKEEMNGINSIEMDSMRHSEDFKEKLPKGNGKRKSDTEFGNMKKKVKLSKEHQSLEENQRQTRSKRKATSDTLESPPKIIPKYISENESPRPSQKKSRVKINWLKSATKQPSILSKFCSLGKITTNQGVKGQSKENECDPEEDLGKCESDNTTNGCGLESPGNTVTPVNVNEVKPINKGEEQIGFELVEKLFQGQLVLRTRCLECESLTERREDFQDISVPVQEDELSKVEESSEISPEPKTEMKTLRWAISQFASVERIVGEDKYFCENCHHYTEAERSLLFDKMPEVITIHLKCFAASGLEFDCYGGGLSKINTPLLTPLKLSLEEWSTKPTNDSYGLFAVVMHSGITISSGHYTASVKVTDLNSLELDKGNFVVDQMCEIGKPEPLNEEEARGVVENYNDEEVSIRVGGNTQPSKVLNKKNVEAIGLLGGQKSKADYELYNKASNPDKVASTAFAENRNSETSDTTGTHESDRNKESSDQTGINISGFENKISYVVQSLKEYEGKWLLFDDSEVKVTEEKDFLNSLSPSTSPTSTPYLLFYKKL
# Chain of ATP-dependent 6-phosphofructokinase (Trypanosoma brucei brucei) (O15648 whole entry, looked up): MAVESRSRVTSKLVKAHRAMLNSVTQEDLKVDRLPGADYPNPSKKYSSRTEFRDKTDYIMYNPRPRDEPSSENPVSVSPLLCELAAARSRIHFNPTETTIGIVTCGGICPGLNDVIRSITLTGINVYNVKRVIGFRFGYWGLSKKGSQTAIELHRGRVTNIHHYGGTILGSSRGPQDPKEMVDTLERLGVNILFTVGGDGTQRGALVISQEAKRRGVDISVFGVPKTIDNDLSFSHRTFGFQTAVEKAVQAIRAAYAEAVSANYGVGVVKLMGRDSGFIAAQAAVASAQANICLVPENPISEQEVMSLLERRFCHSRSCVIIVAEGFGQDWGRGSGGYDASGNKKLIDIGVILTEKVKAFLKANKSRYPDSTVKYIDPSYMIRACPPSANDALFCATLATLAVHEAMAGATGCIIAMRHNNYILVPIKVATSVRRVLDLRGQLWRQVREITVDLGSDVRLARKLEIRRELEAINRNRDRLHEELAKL
# Chain of ATPase family AAA domain-containing protein 5 (Homo sapiens) (Q96QE3 whole entry, looked up, the tested form may be a part): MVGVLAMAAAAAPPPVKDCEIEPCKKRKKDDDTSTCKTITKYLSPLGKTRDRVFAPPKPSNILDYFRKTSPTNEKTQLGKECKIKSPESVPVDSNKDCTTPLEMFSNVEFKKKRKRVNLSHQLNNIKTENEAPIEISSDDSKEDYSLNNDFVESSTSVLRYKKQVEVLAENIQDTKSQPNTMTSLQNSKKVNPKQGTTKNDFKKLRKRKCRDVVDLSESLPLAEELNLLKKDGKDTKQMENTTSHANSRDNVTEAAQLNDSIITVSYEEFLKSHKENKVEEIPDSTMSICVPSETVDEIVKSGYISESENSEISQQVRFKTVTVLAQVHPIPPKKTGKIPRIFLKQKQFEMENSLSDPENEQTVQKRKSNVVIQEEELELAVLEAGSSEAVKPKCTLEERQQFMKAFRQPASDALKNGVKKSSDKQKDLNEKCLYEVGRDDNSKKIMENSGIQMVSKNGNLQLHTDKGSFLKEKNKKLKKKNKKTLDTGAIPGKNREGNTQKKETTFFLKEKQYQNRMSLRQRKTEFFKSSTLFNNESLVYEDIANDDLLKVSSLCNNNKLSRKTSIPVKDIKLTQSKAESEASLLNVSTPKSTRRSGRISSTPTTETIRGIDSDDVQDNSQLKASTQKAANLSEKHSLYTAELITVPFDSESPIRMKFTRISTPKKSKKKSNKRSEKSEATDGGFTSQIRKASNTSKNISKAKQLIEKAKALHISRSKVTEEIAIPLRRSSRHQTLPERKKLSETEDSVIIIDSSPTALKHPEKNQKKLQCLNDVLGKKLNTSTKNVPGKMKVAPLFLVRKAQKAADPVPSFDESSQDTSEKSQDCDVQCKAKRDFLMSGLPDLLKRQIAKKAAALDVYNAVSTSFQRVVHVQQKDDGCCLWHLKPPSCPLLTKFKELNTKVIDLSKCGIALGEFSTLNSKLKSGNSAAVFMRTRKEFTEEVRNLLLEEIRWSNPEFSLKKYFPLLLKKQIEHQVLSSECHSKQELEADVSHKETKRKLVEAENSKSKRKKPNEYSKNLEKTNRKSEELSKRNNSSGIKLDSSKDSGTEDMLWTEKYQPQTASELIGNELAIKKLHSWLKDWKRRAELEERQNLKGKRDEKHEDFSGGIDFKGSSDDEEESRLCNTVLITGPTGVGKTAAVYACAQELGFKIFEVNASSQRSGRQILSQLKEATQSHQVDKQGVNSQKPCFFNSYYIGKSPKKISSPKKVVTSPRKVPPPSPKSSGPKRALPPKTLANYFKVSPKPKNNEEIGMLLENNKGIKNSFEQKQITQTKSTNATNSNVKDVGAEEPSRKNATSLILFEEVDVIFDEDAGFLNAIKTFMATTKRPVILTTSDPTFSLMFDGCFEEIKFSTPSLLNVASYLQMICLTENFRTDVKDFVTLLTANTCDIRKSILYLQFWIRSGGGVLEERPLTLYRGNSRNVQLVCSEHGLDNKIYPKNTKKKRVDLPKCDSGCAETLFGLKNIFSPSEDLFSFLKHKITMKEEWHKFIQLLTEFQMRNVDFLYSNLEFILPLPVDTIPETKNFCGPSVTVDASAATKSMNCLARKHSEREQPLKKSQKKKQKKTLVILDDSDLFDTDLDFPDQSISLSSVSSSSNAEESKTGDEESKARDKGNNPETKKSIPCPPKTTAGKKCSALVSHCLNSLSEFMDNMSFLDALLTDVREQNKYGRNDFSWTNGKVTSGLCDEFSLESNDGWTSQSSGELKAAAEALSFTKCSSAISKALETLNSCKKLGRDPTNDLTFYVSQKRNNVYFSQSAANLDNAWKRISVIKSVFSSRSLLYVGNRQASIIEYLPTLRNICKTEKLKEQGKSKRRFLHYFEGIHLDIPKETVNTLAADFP
# Chain of phosphoglycerate mutase (Leishmania major) (Q4Q090 1-553): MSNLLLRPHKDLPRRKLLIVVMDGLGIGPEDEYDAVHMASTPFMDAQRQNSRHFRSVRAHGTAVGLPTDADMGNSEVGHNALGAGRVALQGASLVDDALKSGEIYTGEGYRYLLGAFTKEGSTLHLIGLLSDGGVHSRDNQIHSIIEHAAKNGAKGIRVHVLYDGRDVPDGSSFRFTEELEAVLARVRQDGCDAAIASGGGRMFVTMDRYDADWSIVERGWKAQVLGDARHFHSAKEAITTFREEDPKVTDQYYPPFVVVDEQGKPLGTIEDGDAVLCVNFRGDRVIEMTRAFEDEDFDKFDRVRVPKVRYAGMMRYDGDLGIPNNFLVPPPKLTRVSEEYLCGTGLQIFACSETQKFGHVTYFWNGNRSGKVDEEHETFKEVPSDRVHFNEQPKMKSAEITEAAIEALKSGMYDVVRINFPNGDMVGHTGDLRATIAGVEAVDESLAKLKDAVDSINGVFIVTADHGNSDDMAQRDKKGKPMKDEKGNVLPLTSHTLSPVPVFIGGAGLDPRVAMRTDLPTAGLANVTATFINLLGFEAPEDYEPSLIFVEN
# Chain of Phosphoglycerate kinase, glycosomal (Trypanosoma brucei brucei) (P07378 whole entry, looked up): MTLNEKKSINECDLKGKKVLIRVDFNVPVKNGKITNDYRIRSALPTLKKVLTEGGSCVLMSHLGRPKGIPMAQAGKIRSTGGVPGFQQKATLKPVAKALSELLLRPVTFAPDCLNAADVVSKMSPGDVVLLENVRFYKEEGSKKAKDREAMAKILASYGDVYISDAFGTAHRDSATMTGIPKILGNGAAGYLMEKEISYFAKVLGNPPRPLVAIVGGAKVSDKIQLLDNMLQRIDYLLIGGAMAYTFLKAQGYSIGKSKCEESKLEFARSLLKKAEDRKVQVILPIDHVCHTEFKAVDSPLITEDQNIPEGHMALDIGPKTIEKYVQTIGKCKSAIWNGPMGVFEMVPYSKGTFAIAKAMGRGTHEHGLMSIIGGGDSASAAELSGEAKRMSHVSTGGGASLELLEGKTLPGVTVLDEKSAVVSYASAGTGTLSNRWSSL
# Chain of Thyrotropin-releasing hormone receptor (Homo sapiens) (P34981 whole entry, looked up): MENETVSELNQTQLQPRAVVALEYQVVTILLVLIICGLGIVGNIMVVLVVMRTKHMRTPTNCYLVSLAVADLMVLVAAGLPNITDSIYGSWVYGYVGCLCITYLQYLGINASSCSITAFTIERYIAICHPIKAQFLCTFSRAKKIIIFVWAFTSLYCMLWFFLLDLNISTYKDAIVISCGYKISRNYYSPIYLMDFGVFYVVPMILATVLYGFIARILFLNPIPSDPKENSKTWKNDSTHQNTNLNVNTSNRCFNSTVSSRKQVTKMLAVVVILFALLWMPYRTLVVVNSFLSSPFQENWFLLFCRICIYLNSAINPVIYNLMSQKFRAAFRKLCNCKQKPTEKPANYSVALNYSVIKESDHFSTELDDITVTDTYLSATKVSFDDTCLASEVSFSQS
smiles,measurement,setting,value
c1ccc2sc(SN3CCOCC3)nc2c1,outcome,[1],inactive
same,Potency,[2],inactive
O=C1CC[C@@H](C(=O)N2CSC[C@H]2C(=O)O)N1 ([pGlu]-[Thz]-OH),outcome,[1],inactive
same,Potency,[2],inactive
O=C(/C=C/c1ccccc1)NCCO,outcome,[1],inactive
same,Potency,[2],inactive
O=C(O)[C@H](O)[C@@H](O)[C@H](O)[C@H](O)CO,outcome,[1],inactive
same,Potency,[2],inactive
CN1[C@@H](CC(=O)c2ccccc2)CCC[C@H]1C[C@H](O)c1ccccc1,outcome,[1],inactive
same,Potency,[3],inactive
same,Potency,[4],inactive
same,activation,[5],0.5% (inactive)
same,outcome,[6],inactive
same,Potency,[7],inactive
same,Potency,[8],inactive
same,Potency,[9],inactive
same,Potency,[10],inactive
same,Potency,[11],inactive
same,Potency,[2],inactive
Cc1c(Nc2ncccc2C(=O)O)cccc1C(F)(F)F,outcome,[1],inactive
same,Potency,[2],inactive
O=C(Nc1ccc(C(=O)O)c(O)c1)c1ccccc1,outcome,[1],inactive
CC1(C)C[C@@H]1C(=O)N/C(=C\CCCCSC[C@H](N)C(=O)O)C(=O)O,outcome,[1],inactive
same,Potency,[2],inactive
COc1ccc(-c2cc(=S)ss2)cc1,outcome,[1],inactive
CCCCCCCCCCCC(=O)[O][Sn]([CH2]CCC)([CH2]CCC)[O]C(=O)CCCCCCCCCCC,outcome,[1],inactive
O=C1CN(/N=C/c2ccc(-c3ccc([N+](=O)[O-])cc3)o2)C(=O)N1,outcome,[1],inactive
same,Potency,[2],inactive
Nc1c(CC(=O)O)cccc1C(=O)c1ccc(Br)cc1,outcome,[1],inactive
same,Potency,[2],inactive
C=CCN1C(=O)C(CC(C)C)NC1=S (stereo not given),outcome,[1],inactive
same,Potency,[2],inactive
CC(C(=O)O)c1ccc2c(c1)[nH]c1ccc(Cl)cc12 (stereo not given),outcome,[1],inactive
same,Potency,[2],inactive
CCCSc1ccc2nc(NC(=O)OC)[nH]c2c1,outcome,[1],inactive
same,Potency,[2],inactive
CCCC(=O)OC[C@@H](OC(=O)CCC)[C@@H](OC(=O)CCC)[C@H](Cn1c2nc(=O)[nH]c(=O)c-2nc2cc(C)c(C)cc21)OC(=O)CCC,outcome,[1],inactive
same,Potency,[2],39.8 µM (active)
Cc1cc(O)c2ccccc2c1O,outcome,[1],inactive
same,Potency,[2],inactive
Nc1ccc(C(=O)O)c(O)c1,outcome,[1],inactive
same,Potency,[2],inactive
N=c1ccn2c(n1)O[C@H]1[C@H](O)[C@@H](CO)O[C@H]12,outcome,[1],inactive
same,Potency,[3],inactive
same,Potency,[4],inactive
same,outcome,[6],inactive
same,Potency,[9],inactive
same,Potency,[10],inactive
same,Potency,[11],inactive
same,Potency,[2],inactive
same,Potency,[12],inactive
O=C(O)Cc1ccc(-c2ccccc2)cc1,outcome,[1],inactive
same,Potency,[2],inactive
Cc1ccccc1CNc1ncnc2c1ncn2C1OC(CO)C(O)C1O (stereo not given),outcome,[1],inactive
same,Potency,[4],13 µM (active)
same,activation,[5],1.31% (inactive)
same,outcome,[6],inactive
same,Potency,[7],inactive
same,Potency,[8],inactive
same,Potency,[9],inactive
same,Potency,[10],inactive
same,Potency,[11],inactive
same,Potency,[2],inactive
same,Potency,[13],inactive
Cc1[nH]cnc1CN1CCc2c(c3ccccc3n2C)C1=O,outcome,[1],inactive
same,Potency,[2],inactive
CCCCCCOc1ccccc1C(N)=O,outcome,[1],inactive
CC1OC1P(=O)(O)O (stereo not given),outcome,[1],inactive
same,Potency,[3],inactive
same,Potency,[4],inactive
same,Potency,[14],inactive
same,viability change,[14],11.8%
same,outcome,[6],inactive
same,Potency,[9],inactive
same,Potency,[10],inactive
same,Potency,[11],inactive
same,Potency,[13],inactive
Cc1ccc(C(=O)c2ccc(CC(=O)O)n2C)cc1,outcome,[1],inactive
same,Potency,[2],inactive
O=C(CCN1CCN(CCO)CC1)N1c2ccccc2Sc2ccc(C(F)(F)F)cc21,outcome,[1],inactive
same,Potency,[2],inactive
CCOC(=O)c1ccccc1O,outcome,[1],inactive
same,Potency,[2],inactive
CCC1C(=O)OCC1Cc1cncn1C (stereo not given),outcome,[1],inactive
same,Potency,[3],inactive
same,Potency,[4],inactive
same,Potency,[14],inactive
same,viability change,[14],6.63% and 6.13%
same,outcome,[6],inactive
same,Potency,[9],inactive
same,Potency,[10],inactive
same,Potency,[11],inactive
same,Potency,[13],inactive
same,Potency,[15],inactive
CN1[C@@H]2CC[C@H]1CC(OC(c1ccccc1)c1ccccc1)C2 (stereo not given in full),outcome,[1],inactive
same,Potency,[2],inactive
O=C(O)[C@H](CC(=O)N1C[C@H]2CCCC[C@H]2C1)Cc1ccccc1,outcome,[1],inactive
same,Potency,[2],inactive
CCCCCCCCCCCCCCCC(=O)OC(C)C,outcome,[1],inactive
same,Potency,[2],inactive
